# From PubChem BioAssay
# In the library only some 2.5% were active in any assay of this set; here they are far more common.
# LASV entry inh = inhibitors of Lassa virus binding or cell entry; Lassa virus pseudotype entry inhibition, cell reporter; Potency, µM (top dose mostly 37.9 µM), without a hit: at the top dose activity change, negative = inhibition, hits mostly inhibitors; 300,000 tested, 1.2% active; AID 540256; calls by dose curve; tested in HEK293 cells; note: nearly all actives have a fitted effect of over 50% in size
# MARV entry inh = Marburg virus entry inhibition; 300,000 tested, 1.8% active; Potency, µM (top dose mostly 37.8 µM), inactives show at the highest dose activity change, negative = inhibition, actives largely listed as inhibitors; Marburg virus pseudotyped entry inhibition, cell reporter; calls by dose curve; tested in HEK293 cells
# Vaccinia mCherry = inhibitors of vaccinia virus infection (mCherry reporter signal); Vaccinia virus mCherry reporter infection, fluorescence; Potency, µM (series often up to 36.5 µM), for the others: at the highest dose activity change, negative = inhibition, usual class: inhibitors; 310,000 tested, 0.63% active; calls by dose curve; tested in A549 cells; note: nearly all actives have a fitted effect of over 35% in size
# VACV Venus inh = vaccinia inhibition (Venus reporter) | Vaccinia virus Venus reporter expression, fluorescence | Potency, µM (highest dose often 36.5 µM), for inactives: top-dose activity change, negative = inhibition, most hits filed as inhibitors | 330,000 tested, 0.46% active | AID 720580; calls by dose curve; tested in A549 cells; note: nearly all actives have a fitted effect of over 30% in size
# Active calls of the source: *; i = inactive; ? = inconclusive; . = no result given; [ ] = dose if it differs, or a comment. % is set by controls: 0 for no effect and ±100 for the full control effect; potency is the fitted concentration of half-maximal effect.
SMILES,LASV entry inh,MARV entry inh,Vaccinia mCherry,VACV Venus inh
COCCn1c(/C=C/c2ccccc2)nc2ccccc21,?,10µM*,-13.6%,-23.5%
Cc1ccccc1COc1ccc(/C(O)=C2\C(=O)C(=O)N(CCCn3ccnc3)[C@H]2c2ccco2)cc1,.,20.6%,.,.
Cc1ccc(NS(=O)(=O)c2cc(-c3n[nH]c(=O)c4ccccc34)ccc2C)cc1,?,5.01µM*,?,?
CCOC(=O)[C@@]1([C@@H](NC(=O)OC)c2cccc(C)c2)CCCC1=O,.,26.0%[14.2 µM],.,.
CCN1CCCC1CN(Cc1cc2ccc(C)cc2[nH]c1=O)C(=S)Nc1ccc(OC)cc1 (stereo not drawn),?,4.5%,-26.9%,-25.2%
CN(C)C/C=C(/c1ccc(Br)cc1)c1cccnc1,-22.8%,7.08µM*,-26.8%,-18.6%
COc1cc2nc(N3CCCN(C)CC3)nc(NC3CCN(C)C3)c2cc1OC (stereo not drawn),.,.,?,11.2µM*
COc1ccc2c(c1)-c1nc(NC(=O)c3cc(Cl)ccc3OC)sc1CC2,-3.4%[46.1 µM],-1.0%[46.1 µM],10µM*,10µM*
CC(Nc1nc(-c2ccc(F)cc2)cs1)c1nc2cc(Cl)c(Cl)cc2n1CCCO (stereo not drawn),.,.,10µM*,?
Cc1ccc(-n2nc3cc(C)c(N)cc3n2)cc1,12.6µM*,?,.,-21.0%
O=C(Nc1ccc(NC(=O)c2cc3ccccc3o2)cc1)c1ccccc1,5.4%[46.1 µM],.,-13.8%[7.34 µM],-5.2%[7.34 µM]
COc1ccc(/C=C2/SC(=S)N(CCCC(=O)Nc3cccc(O)c3)C2=O)cc1,?,7.94µM*,?,10.5%
O=C(COc1ccccc1C(=O)Nc1ccccc1)Nc1ccccc1F,.,.,-8.7%,-11.9%
Fc1ccc([C@H]2CCNCC2COc2ccc3c(c2)OCO3)cc1 (stereo partly drawn),.,.,-20.8%,-13.3%
O=C(N/N=C/c1cc([N+](=O)[O-])ccc1O)c1cccc(N2CCCC2=O)c1,?,?,6.31µM*,-1.8%
COc1cc(=O)n2c(c1C(=O)N(C)Cc1nonc1C)CCN(Cc1cc(C)ccc1C)CC2,.,.,-14.3%,-7.0%
CC(C)OC(=O)c1c(-c2ccc(C(C)C)cc2)csc1NC(=O)C1CCCO1 (stereo not drawn),5.62µM*,?,-10.6%,-6.1%
O=C(COC(=O)CNC(=O)c1ccc(Cl)cc1Cl)NCc1ccco1,?,2.82µM*,-13.9%,0.8%
CCCCOc1ccc(C(=O)NCC2(c3ccc(OC)cc3)CCOCC2)cc1,2.82µM*,?,-14.5%,-2.0%
Cn1cnc([N+](=O)[O-])c1Sc1nc2ccccc2[nH]1,?,-15.7%,?,-23.6%
Cc1ccccc1NS(=O)(=O)c1cc(C(=O)NCc2ccco2)ccc1C,1.64µM*,-6.8%,-22.3%,?
CCN1C(=O)NC(c2ccccc2)C(C(=O)OC)=C1C (stereo not drawn),.,7.3%[14.2 µM],.,.
CCS(=O)(=O)NCc1c(C)ncc2c1CCN(C(=O)c1csc(-c3cccs3)n1)C2,.,.,-4.6%,0.0%
Cc1cccc(-c2nc3cc(NC(=O)C4CCCO4)ccc3o2)c1 (stereo not drawn),7.94µM*,7.08µM*,i,-11.6%
COc1cc(C(=S)N2CCOCC2)ccc1OS(=O)(=O)c1ccc(NC(C)=O)cc1,?,?,i,-0.6%
SMILES,LASV entry inh,MARV entry inh,Vaccinia mCherry,VACV Venus inh
O=C(Nc1cccc(-c2nc3ccccc3[nH]2)c1)c1cccc(NC(=O)c2ccco2)c1,?,13µM*,.,.
O=C(NC1c2ccccc2-c2ccccc21)N1CCOCC1,23.8%,-16.1%,11.2µM*,10µM*
Cc1cc(C(=O)Nc2cccc(-c3nc(CNC(=O)c4ccccc4C(F)(F)F)c(C)o3)c2)c(C)o1,.,.,1.6%,6.7%
COc1ccc(OC)c(N=c2ssnc2Cl)c1,-2.7%,11.2%,-10.8%,-7.0%
Cc1ccc(/C=C/C(=O)NCc2cccs2)cc1,2µM*,-2.2%,-10.3%,-4.9%
COC(=O)c1cccc(NC(=O)c2cnn(C)c2)c1,-0.7%[46.1 µM],3.9%[46.1 µM],-13.3%,-8.0%
CCCCOC(=O)c1ccc(NC(=S)NC(=O)c2ccco2)cc1,15.8µM*,?,-23.3%,-3.5%
CCOc1cc(NC(=O)C2CC2)c(OCC)cc1NC(=O)c1cc(OC)c(OC)c(OC)c1,1.9%[46.1 µM],10.9%[46.1 µM],-4.3%,1.9%
COc1ccc2[nH]c3c(N4CCc5ccccc5C4)ncnc3c2c1,?,0.708µM*,?,14.1µM*
C[C@@H]1CC[C@H]2C(=O)N3[C@@H](CC[C@@H](C)[C@@H]3c3ccc(-c4ccco4)cc3)C(=O)N2[C@@H]1c1ccc(-c2ccco2)cc1,?,-1.7%[14.2 µM],.,.
C[C@]12C[C@@](C)(C=C1C=Cc1ccc(F)cc1)C(=O)C[C@H]2c1ccc(F)cc1,?,4.7%[14.2 µM],.,.
Cc1ccc(-c2nc3cc(NC(=O)C(C)C)ccc3o2)cc1,11.2µM*,?,.,?
CCN(CC)CCN(C(=O)C1=COCCO1)c1nc2cc(C)cc(C)c2s1,-14.4%,11.2µM*,i,-21.7%
COc1cc(/C=N/N=C2/NC(=O)C(Cc3ccc(F)cc3)S2)ccc1O (stereo not drawn),?,?,?,-23.0%
CC(=CC[Si](C)(C)C)CCC=O,?,-25.1%[14.2 µM],.,.
COc1ccccc1CN1CCCCCC1,22.0%,-2.0%,i,-15.3%
COc1cc2ncn(-c3cc(OC(C)c4ccccc4Cl)c(C(N)=O)s3)c2cc1OC (stereo not drawn),2.5µM*,.,.,.
O=C(N[C@@H](Cc1ccccc1)C(=O)CCl)OCc1ccccc1,3.26µM*,16.4µM*,10µM*,10µM*
COC(=O)[C@@H]1C[C@@H](NC(=O)c2cnsn2)CN1Cc1ccc(Cl)cc1,.,.,-20.2%,-12.1%
O=[N+]([O-])c1ccc(O)c2ncccc12,?,?,10µM*,?
CCOC(=O)c1sc(NC(=O)Nc2ccccc2)cc1C,14.1µM*,16.4µM*,15.8µM*,12.6µM*
CNC(=O)c1ccc(NC(=O)C2CCN(c3ncnc4sc(C)c(C)c34)CC2)cc1,14.3%,-5.9%,i,-11.9%
Nc1ccc(/C=C/c2nccc3ccccc23)cc1,.,.,-26.1%,8.9%
